Test results: PubChem BioAssay AID686978 (National Center for Advancing Translational Sciences (NCATS), 2013)
Among all 420,000 compounds or so, about 64,000 (15%) were called active. Another 27% or so got no clear call; they are omitted. Calls follow the shape of the dose curve; as a rule, active = well fitted inhibition curve with a large enough effect; inconclusive = small, poorly fitted or top-dose-only effect; inactive = flat fitted curve, though single readings scatter. Only a sample is shown.

assay: qHTS for Inhibitors of human tyrosyl-DNA phosphodiesterase 1 (TDP1): qHTS in cells in absence of CPT; conditions: DT40 Tdp1-/- hTDP1 cells, no CPT, ATP luminescence, 48 h; activity change, negative = growth inhibition: at 46.2 µM (top of the series); also: nearly all actives have a fitted effect of over 55% in size
Outline: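 DT40 Tdp1-/-;hTDP1 cells, no CPT (DMSO vehicle only), 400 cells/well; compounds pin-transferred; ≥48 hr, 37 °C; CellTiter-Glo 30 min RT dark, luminescence read.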
% is scaled to controls: 0 for no effect and ±100 for the full control effect; potency is read from the fitted curve at half-maximal effect.

| SMILES | activity change, negative = growth inhibition | Potency |
| --- | --- | --- |
| O=C(CSc1nnc(-c2ccccc2)o1)N1CCOCC1 | -12.2% (inactive) | – |
| O=S(=O)(NCCc1nnc2ccc(SCc3ccc(Cl)cc3Cl)nn12)c1ccccc1 | – | 14.6 µM (active) |
| Cn1cc(CN2CCCCC2c2ccccn2)c(-c2ccc3c(c2)OCCO3)n1 (stereo not given) | -11.7% (inactive) | – |
| CNC(=O)C(=O)N/N=C/c1ccccn1 | -13.2% (inactive) | – |
| Cc1ccc(Cn2c(=O)n(Cc3nc(-c4ccccc4)no3)c(=O)c3cc4c(cc32)OCO4)cc1 | 10.7% (inactive) | – |
| Cc1cn([C@H]2C[C@H](O)[C@@H](CNC(=O)[C@H](N)Cc3cccnc3)O2)c(=O)[nH]c1=O | 2.17% (inactive) | – |
| COc1ccccc1/C=N/N1CCN(Cc2ccccc2Cl)CC1 | 9.68% (inactive) | – |
| C=C(C)c1cccc(C(C)(C)NC(=O)N2CCN(c3ncccn3)CC2)c1 | -17.4% (inactive) | – |
| COc1cccc(NC(=O)CN(C)C(=O)CSC(=S)N2CCCC2)c1 | -5.25% (inactive) | – |
| Cc1csc(=NC(=O)c2ccccc2)n1CCO | -16.2% (inactive) | – |
| Cc1nn(C(C)C(=O)NCCc2ccccc2)c(=O)c2c1sc1ccccc12 (stereo not given) | – | 16.4 µM (active) |
| CC(C)CNC(=S)NNC(=O)c1ccccc1OC(F)F | -12.1% (inactive) | – |
| COCCCNC(=O)C1CC(=O)N(c2ccc(C)cc2)C1 (stereo not given) | -14.8% (inactive) | – |
| CCOc1ccc(N/C=C/C(=O)c2ccccc2)cc1 | -23.6% (inactive) | – |
| Cc1cn(C2CC(O)C(CO)O2)c(=O)n(CCCc2ccccc2)c1=O (stereo not given) | -14.7% (inactive) | – |
| Cc1ccc(N(NC(=O)C(C)(C)O)C(=O)c2ccccc2)cc1C | -27% (inactive) | – |
| CCc1ccc(OCCCn2c(CCCNC(=O)C3CCCCC3)nc3ccccc32)cc1 | – | 4.47 µM (active) |
| C=CCOC(=O)N1CCC2CC1c1cc(-c3ccc(OC)cc3)ccc12 (stereo not given) | – | 16.4 µM (active) |
| CCN(CC)S(=O)(=O)c1ccc2nc(COC(=O)c3n[nH]c4ccccc34)[nH]c2c1 | -17.7% (inactive) | – |
| O=C1CCC(=O)N1c1ccc(NCCc2ccccc2F)c([N+](=O)[O-])c1 | -18% (inactive) | – |
| Cc1ccc(S(=O)(=O)N(C)CC(=O)OCC(=O)N2CC(=O)Nc3ccccc32)cc1 | -9.32% (inactive) | – |
| Cc1ccc(C(=O)N/C(=C\c2ccco2)C(=O)NC2CCS(=O)(=O)C2)cc1 (stereo not given) | 6.49% (inactive) | – |
| O=C(NCCCN1CCOCC1)c1ccc([N+](=O)[O-])cc1[N+](=O)[O-] | -13.5% (inactive) | – |
| O=CNc1cc(-c2ccc(C(=O)N3CCOCC3)cc2)cn2c(-c3ccc(F)cc3)cnc12 | – | 18.4 µM (active) |
| O=C(CNC(=O)c1ccc(F)cc1)c1ccccc1 | -19.7% (inactive) | – |
| O=C(NCc1ccco1)/C(=C\c1cccc([N+](=O)[O-])c1)NC(=O)c1ccco1 | 17.9% (inactive) | – |
| COc1cc(OC)c(NC(=O)c2nc(-c3ccncc3)no2)cc1Cl | -5.54% (inactive) | – |
| CCOCCOCCC(C(=O)O)P(=O)(c1ccccc1)c1ccccc1 (stereo not given) | 9.02% (inactive) | – |
| COCCNC(=O)c1ccccc1NS(=O)(=O)c1ccc(C)c([N+](=O)[O-])c1 | -13.7% (inactive) | – |
| S=C(NCCc1ccccc1)NCC1CCCO1 (stereo not given) | – | 23.1 µM (active) |
